According to PubChem BioAssay (NCI):
The panel holds about 79,000 compounds, 15% with a hit somewhere; the sample as a whole holds those more often. Active and inactive are the calls of the source. No stated cut-off is given here; in the data, active means growth inhibition above about 70%; inactive means the rest. Where a SMILES comes first, the peptide text is derived from it. [ ]: non-standard residue; d: D form. The star is where a group is joined. ξ: configuration not given here. Cbz = O=C(OCc1ccccc1)*; ξK = NCCCCC(N)C(=O)O

Legend:
[1] = NCI Yeast Anticancer Drug Screen. Data for the rad50 strain (AID 155);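 further: 0% = growth of vehicle-only cultures of the same strain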; settings: S. cerevisiae rad50 strain growth inhibition, hits give high values; at 50.0 µM unless noted
Outline: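 Readout: growth inhibition relative to vehicle-treated cultures. Compound exposure was carried out in a genetically defined yeast strain deficient in DNA damage repair.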

[2] = NCI Yeast Anticancer Drug Screen. Data for the mec2-1 strain (AID 157); settings: S. cerevisiae mec2-1 strain, hits give high values; at 50.0 µM unless noted
Outline: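 Growth inhibition is read against vehicle-treated controls after compound exposure of the mec2-1 yeast strain, which is defective in DNA damage repair or cell cycle control.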

[3] = NCI Yeast Anticancer Drug Screen. Data for the sgs1 mgt1 strain (AID 161);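 further: 0% = growth of cultures given vehicle only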; settings: S. cerevisiae sgs1 mgt1 strain, hits give high values; at 50.0 µM unless noted
Outline: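 Compounds are added to genetically altered yeast, and growth is compared with cultures given vehicle alone to give percent inhibition.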

[4] = NCI Yeast Anticancer Drug Screen. Data for the cln2 rad14 strain (AID 165);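 further: 0% = growth equal to vehicle treated cultures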; settings: S. cerevisiae cln2 rad14 strain, hits give high values; at 50.0 µM unless noted
Outline: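 Growth inhibition, relative to vehicle-treated controls, is the read-out. The test organism is a yeast strain with defined genetic alterations, cln2 rad14.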

[5] = NCI Yeast Anticancer Drug Screen. Data for the bub3 strain (AID 167); settings: S. cerevisiae bub3 mutant strain, hits give high values; at 50.0 µM unless noted
Outline: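 Readout: yeast growth inhibition, expressed relative to vehicle-only wells. The test organism is a mutant strain from a panel with lesions in DNA repair or checkpoint genes.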

[6] = NCI Yeast Anticancer Drug Screen. Data for the mlh1 rad18 strain (AID 175); settings: S. cerevisiae mlh1 rad18 strain growth inhibition, hits give high values; at 50.0 µM unless noted
Outline: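 Cells of a genetically altered yeast strain, deficient in DNA damage repair, were treated with compound. Their growth was then compared with that of vehicle-treated cultures to give inhibition.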

Measured: growth inhibition

COC(=O)NC(=O)c1cn(CCCOC(=O)CCCCCCCCC(=O)OCCCn2cc(C(=O)NC(=O)OC)c(=O)[nH]c2=O)c(=O)[nH]c1=O
inactive: [1] -13.5% | [2] -3.8% | [3] -7.45% | [4] 9.9% | [5] 13.3% | [6] -12.4%

CN1C(=O)C/C(=C/[N+](=O)[O-])c2ccccc21
inactive: [1] 3.5% | [2] -1.05% | [3] 4.2% | [4] 8.05% | [5] 3.3% | [6] -18.9%

CCCCCCC(/C=N/NC(=O)CCCCCCCCC(=O)N/N=C/C(=C/c1ccccc1)CCCCCC)=C\c1ccccc1
inactive: [1] 11.4% | [2] 1.85% | [3] -5.95% | [4] -5.05% | [5] -1.45% | [6] 15.9%

CCOc1c(N=Nc2ccc(Cl)cc2Cl)c(C)nn1C(=S)SC
inactive: [1] 41.4% | [2] 16.1% | [3] 25.9% | [4] 15.5% | [5] -0.45% | [6] 19.6%

FC1=C(F)C2(F)C3CCC(O3)C2(F)C(Br)=C1F (stereo not given)
inactive: [1] -9.6% | [2] -3.3% | [3] 3.2% | [4] -1.35% | [5] -6.15% | [6] 4.5%

Nc1nc(CCCCc2ccc(NC(=O)CBr)cc2)c(CCCCc2ccccc2)c(=O)[nH]1
inactive: [1] 27.6% | [2] 11.3% | [3] 34.7% | [4] 24.8% | [5] -3.1% | [6] 11.4%

Fc1cccc2c(SCc3ccc(Cl)cc3Cl)cnnc12
inactive: [1] -0.9% | [2] -1.25% | [3] 3.25% | [4] -44.5% | [5] 13.8% | [6] 2.85%

Cc1cccc(C)c1NC(=O)c1c(Cl)c(Cl)c(Cl)c(Cl)c1C(=O)O
inactive: [1] -25.9% | [2] 11.8% | [3] -15.7% | [4] -20% | [5] 4.55% | [6] -18.2%

CCCCOC(=O)CC(O)C(=O)OCCCC (stereo not given)
inactive: [1] 39.1% | [2] -4.45% | [3] -17.5% | [4] -61.2% | [5] -29.9% | [6] -11%

C/C(=N/NC(N)=S)c1c(C)[nH]c2ccccc12
inactive: [1] 3.1% | [2] 10.2% | [3] -7.7% | [4] -78.8% | [5] -45% | [6] 0.95%

C=C1C[C@@H](O)C[C@@]2(C)C[C@@H]3OC(=O)C(=C)[C@@H]3C[C@H]12
inactive: [1] -5.9% | [2] -3% | [3] 16.2% | [4] 14.2% | [5] -16.6% | [6] 19.9%

Cc1cc(C)nc(NS(=O)(=O)c2ccc(Nc3c4ccccc4nc4c(C(=O)Nc5ccc(S(=O)(=O)Nc6cc(C)on6)cc5)ccc(Cl)c34)cc2)n1
inactive: [1] 32.9% | [2] 45.1% | [3] 23.1% | [4] 42.2% | [5] 18.9% | [6] 41.5%

FC(F)(F)c1cc(NC(=S)SCc2ccc3c(c2)OCO3)ccc1Cl
inactive: [2] 63.9% | [4] 38.5% | [5] 59.2%
active: [1] 73.5% | [3] 73.3% | [6] 84%

COc1ccc(-n2cnc3c2NC(C)(C)N=C3C(N)=O)c(OC)c1
inactive: [1] -17.8% | [2] -30.1% | [3] -36.1% | [4] 24.9% | [5] -10.2% | [6] -23.2%

O=C1C(c2ccccc2)=C(c2ccccc2)C1(Cl)Cl
inactive: [1] -5.95% | [2] -6.1% | [3] 44.3% | [4] 37.6% | [5] 17.9%
active: [6] 88.4%

Brc1ccc(-c2ccccc2)cc1
inactive: [1] 28.8% | [2] 17.8% | [3] 17.2% | [4] 15.1% | [5] 8.9% | [6] 21.4%

Cc1c(OCCCOc2ccc3c(=O)cc(-c4ccccc4)oc3c2C)ccc2c(=O)cc(-c3ccccc3)oc12
inactive: [1] -35.6% | [2] -18.1% | [3] -13.7% | [4] 31.5% | [5] -39.9% | [6] -31.8%

CC(=O)c1cc(Cc2cc(C)cc(C)c2O)c(O)c(Cc2cc(C)cc(C)c2O)c1
inactive: [1] 18.9% | [2] 11.6% | [3] 28.9% | [4] 33.7% | [5] 17.4% | [6] 4.05%

CC1CC(=O)c2c(ccc3c2C(=O)c2cccc(O)c2C3=O)C1 (stereo not given)
inactive: [1] -3.55% | [2] -0.45% | [3] 40.2% | [4] 24.8% | [5] -1.05% | [6] 52.8%

CCCCOC(=O)c1cccc(C)c1
inactive: [1] -3% | [2] 4.4% | [3] -4.35% | [4] -38.1% | [5] 2.6% | [6] -0.9%

CN(C(=O)c1ccc([N+](=O)[O-])cc1)C(c1ccco1)P(=O)(c1ccccc1)c1ccccc1 (stereo not given)
inactive: [2] 36.4% | [3] 56.5% | [4] 0.4% | [5] 46.2% | [6] 26.4%
active: [1] 71.1%

O=CC(CO)C(C=O)n1ncc2ccccc21 (stereo not given)
inactive: [1] 30.2% | [2] 7.7% | [3] 28.3% | [4] 9.55% | [5] 13.3% | [6] 30.8%

CCOC(=O)C(C)(c1[nH]c2ccccc2c1C)c1[nH]c2ccccc2c1C
inactive: [1] -0.55% | [2] -6.2% | [3] -14.2% | [4] -1.4% | [5] -14.6% | [6] -5.7%

NCC(=O)NC(CCCCNC(=O)OCc1ccccc1)C(=O)O (stereo not given) (H-Gly-[ξK](Cbz)-OH)
inactive: [1] -6.8% | [2] 21% | [3] -10.7% | [4] -3.5% | [5] -20.1% | [6] -22.4%

CCCCCCCCCCCCCCCC[N+](C)(C)CC#N
active: [1] 99.4% | [2] 99.3% | [3] 99.2% | [4] 99% | [5] 99.2% | [6] 99.5%

O=C(/C=C/c1ccccc1)CSc1ncn[nH]1
inactive: [1] 10.1% | [2] 5.4% | [3] 8.7% | [4] 4.75% | [5] 19.4% | [6] -7.4%

O=C(COc1cc(Cl)c(Cl)cc1Cl)Nc1ccc(Cl)cc1
inactive: [1] 14.7% | [2] 19.9% | [3] 18% | [4] 17.2% | [5] 17.1% | [6] 11.2%

CC1CCCN1c1ccnc2cc(Cl)ccc12 (stereo not given)
inactive: [1] 11.9% | [2] -3.3% | [3] 7.15% | [4] -2.2% | [5] 8.25% | [6] 20.3%

CC1=C(CCC(=O)O)C(=O)C(CCC(=O)O)C(C)(C)C1 (stereo not given)
inactive: [1] 19.4% | [2] 7.45% | [3] 13.2% | [4] 56.6% | [5] 4.6% | [6] 8.15%

Cc1cccc(C(=O)NNC(=O)C(=O)NNC(=O)c2cccc(C)c2)c1
inactive: [1] 3.6% | [2] 43.6% | [3] -3.1% | [4] -0.05% | [5] 24.6% | [6] 26.9%

CCCOC(=O)C1C(c2ccc(OC)cc2)NC(c2ccc(OC)cc2)C(C(=O)OCCC)S1(=O)=O (stereo not given)
inactive: [1] -39.5% | [2] -2.8% | [3] -21.6% | [4] -5% | [5] -19.4% | [6] -14.3%

COC(=O)c1ccc(COC(=O)N2C=CCC2C(=O)O)cc1 (stereo not given)
inactive: [1] 20.2% | [2] -19.6% | [3] 13.4% | [4] 11.7% | [5] 4% | [6] 1.15%

O=C(OCc1ccccc1)C1CCN1C(c1ccccc1)c1ccccc1 (stereo not given)
inactive: [1] 7.85% | [2] 13.5% | [3] 5.5% | [4] -25.6% | [5] 11.2% | [6] -7.8%

CCCC1N[C@H](C(=O)O)CS1 (stereo not given in full)
inactive: [1] 15.7% | [2] 7.1% | [3] -1.85% | [4] 7.2% | [5] 10.1% | [6] -3.85%

C(/C=N/Nc1ccccc1)=N\Nc1ccccc1
inactive: [1] 24.1% | [2] -8.15% | [3] -0.65% | [4] -3% | [5] -9.85% | [6] 8.8%

N#C/C=C\c1ccc(-c2cc(C(F)(F)F)cc(C(F)(F)F)c2)o1
inactive: [1] -49% | [2] -22.6% | [3] -42.5% | [4] 3.65% | [5] 10.8% | [6] -57.5%

N#CC(C(=O)CCC(=O)C(C#N)c1ccccc1)c1ccccc1 (stereo not given)
inactive: [1] -26.4% | [2] -14.8% | [3] 1.2% | [4] 5.9% | [5] 6.45% | [6] -6.4%

CC(=O)Nc1ccc(S(=O)(=O)O)c(OC(C)=O)c1
inactive: [1] 20.8% | [2] -7.2% | [3] 9.85% | [4] -11.8% | [5] 7.35% | [6] 19.1%

O=C(O)CN(CCCN(CC(=O)O)CC(=O)O)CC(=O)O
inactive: [1] -5% | [2] 0.85% | [3] -2.5% | [4] -14% | [5] -7.4% | [6] -30.2%

CN(C)c1ccc(O[Si](Oc2ccc(N(C)C)cc2)(Oc2ccc(N(C)C)cc2)Oc2ccc(N(C)C)cc2)cc1
inactive: [1] 27.6% | [2] 37.2% | [3] 25.8% | [4] 29.4% | [5] 14.3% | [6] 43.8%
